The labels stand for the following.
B1: VH:VL chains; a variant is named by its letters at X, in order (parent)
chain 1: QVQLVQSGAEVKKPGASVKVSCKASGYTFTDYXMHWVRQAPGQGLEWMGXVNPNXXXTTYNQKFEGRVTMTTDTSTSTAYMELRSLRSDDTAVYYCARXNXLDXWGQGTTVTVSS
chain 2: DIQMTQSPSSLSASVGDRVTITCSVSSSVSSIYLHWYQQKPGKAPKLLIYSTSNLASGVPSRFSGSGSGTDFTLTISSLQPEDFATYYCQVYSGYPLTFGGGTKVEIK

Some of the results follow. The hit rate among all sequences tested is not known here.

In this experiment the parent is B1. Briefly: yeast display scFab, FACS + sequencing. The following applies: with MET. The procedure, abridged:
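A yeast surface library of scFab variants carrying heavy-chain CDR mutations went through two magnetic enrichment rounds on Protein A beads coated with HGFR-Fc, then FACS. For sorting, cells were labelled for 3 h at room temperature with 1 nM HGFR-Fc and anti-Myc in PBSB containing 1% milk, and the top 50% of antigen-positive cells were gated. Input and round-3 sorted populations were deep sequenced in two replicates. A sequence was called an antigen binder if it appeared in both antigen-positive samples and a non-binder if it appeared only in the input.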
Regarding DEAKAAVD, the antigen binding call is reported as “no binding”.
The result for SETGGDWV reads “no binding”; that for YRGESSGF, “binds”.
With VRGKGSGF the entry was “binds”.
With VTGTGSGF the entry was “no binding”.
Consider SREAASGV, for which the antigen binding call is listed as “no binding”.
With SRGKGSGV the entry was “binds”; with VTGKGDGV, “no binding”.
With VRGKGSGV the entry was “binds”; with ARGKGSGD, “no binding”.
VRGKGDWV: the antigen binding call is on record as “no binding”.
As for STGKGSGV, the antigen binding call was “no binding”.
As for VTGTGSLV, the antigen binding call was “no binding”.
The result for DEGGTDAA reads “no binding”.
With AAEKDDLA the entry was “no binding”; with YTGTGAVF, “no binding”.
With DRAGDDVF the entry was “no binding”; with YRKRSVVF chain 1 S115F, “no binding”.
With YRGKGAVF, the antigen binding call is “binds”.
As for YRGKSSGF, the antigen binding call is recorded as “binds”.
With YRAKSAVF the entry was “binds”; with FRGKGSGF, “binds”.
Turning to YRGKGSGF, the antigen binding call is listed as “binds”.
With YRGKGSGS the entry was “binds”.
Turning to YRGKGDGS, the antigen binding call is “no binding”.
For DARGGDGS, the antigen binding call was “no binding”.
With FRETDFGA the entry was “no binding”.
With ARAGDDAV the entry was “no binding”; with FRTGDDAV, “binds”.
The result for FRTGDDGA reads “binds”; that for DRAGDDAV, “no binding”; that for DRAGDDGA, “no binding”.
On to DRTGDDVA, for which the antigen binding call is reported as “no binding”.
With FRTGDAGA the entry was “binds”; with FRTGDDAA, “binds”.
With FATGSDGA the entry was “no binding”; with DRGGDDAA, “no binding”; with DREEGDWV, “no binding”.
In the case of STAEDFVV, the antigen binding call is reported as “no binding”.
For the variant YRRGGFGA, the antigen binding call is reported as “binds”.
With VRRGSFGA the entry was “no binding”.
With YARTGFGA the entry was “binds”; with YRKRTFGA, “no binding”.
As for YAGRGFGA, the antigen binding call is listed as “no binding”.
Take YAGKGFGA: the antigen binding call is listed as “no binding”.
Take YGAGDFGA: the antigen binding call is recorded as “no binding”.
With YRRGSFGA the entry was “binds”.
With SKKEDSAD the entry was “no binding”; with SEARSALD, “no binding”; with SKAGGSAD, “binds”.
With YKAGGALD the entry was “binds”.
SKAGGDVD: the antigen binding call is on record as “no binding”.
For the variant YKAKGALD, the antigen binding call is given as “binds”.
The result for SKAGGALD reads “binds”.
With VKAGGDSD the entry was “no binding”.
Take VATGDDVY: the antigen binding call was “no binding”.
In the case of VRAGAFSV, the antigen binding call is given as “no binding”.
Turning to DTGTGDVF, the antigen binding call was “no binding”.

The values are drawn from the emibetuzumab library of Makowski et al. (2022).
